Reference: PubChem BioAssay (NCI)
Compounds without any hit were thinned out: in the full panel of roughly 79,000, 15% have a hit. Values without a mark were called inactive. Activity calls are given as the source filed them. No stated cut-off is given here; in the data, active means growth inhibition above about 70%; inactive means the rest.

Experiments:
[1] = NCI Yeast Anticancer Drug Screen. Data for the rad50 strain (AID 155);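 further: 0% = growth of vehicle-only cultures of the same strain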; conditions: S. cerevisiae rad50 strain growth inhibition, hits give high values
Summary of the method: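 Growth of the mutant yeast was measured after compound exposure and referenced to vehicle-treated cultures.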

[2] = NCI Yeast Anticancer Drug Screen. Data for the mec2-1 strain (AID 157); conditions: S. cerevisiae mec2-1 strain, hits give high values
Summary of the method: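 Compounds were applied to mec2-1 yeast cells. Their growth was then compared with that of vehicle-treated cultures to give growth inhibition.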

[3] = NCI Yeast Anticancer Drug Screen. Data for the sgs1 mgt1 strain (AID 161);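 further: 0% = growth of cultures given vehicle only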; conditions: S. cerevisiae sgs1 mgt1 strain, hits give high values
Summary of the method: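 Compounds are added to genetically altered yeast, and growth is compared with cultures given vehicle alone to give percent inhibition.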

[4] = NCI Yeast Anticancer Drug Screen. Data for the cln2 rad14 strain (AID 165);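 further: 0% = growth equal to vehicle treated cultures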; conditions: S. cerevisiae cln2 rad14 strain, hits give high values
Summary of the method: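 Strain: cln2 rad14 yeast, altered in cell cycle control and DNA damage repair. Read-out: growth inhibition vs vehicle.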

[5] = NCI Yeast Anticancer Drug Screen. Data for the bub3 strain (AID 167); conditions: S. cerevisiae bub3 mutant strain, hits give high values
Summary of the method: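 Whole-cell yeast assay. The mutant strain was incubated with compounds, and growth inhibition was determined by comparison with vehicle-treated cells.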

[6] = NCI Yeast Anticancer Drug Screen. Data for the mlh1 rad18 strain (AID 175); conditions: S. cerevisiae mlh1 rad18 strain growth inhibition, hits give high values
Summary of the method: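 A repair-deficient yeast strain is exposed to test compound, and growth is scored relative to vehicle-treated controls.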

[7] = at 5.0 µM (retest, dose inferred, filed as 0.5)
[8] = at 50.0 µM (retest, dose inferred, filed as 5.0)

SMILES	growth inhibition [1, 7]	growth inhibition [1, 8]	growth inhibition ([1]; at 50.0 µM)	growth inhibition [2, 7]	growth inhibition [2, 8]	growth inhibition ([2]; at 50.0 µM)	growth inhibition [3, 7]	growth inhibition [3, 8]	growth inhibition ([3]; at 50.0 µM)	growth inhibition [4, 7]	growth inhibition [4, 8]	growth inhibition ([4]; at 50.0 µM)	growth inhibition [5, 7]	growth inhibition [5, 8]	growth inhibition ([5]; at 50.0 µM)	growth inhibition [6, 7]	growth inhibition [6, 8]	growth inhibition ([6]; at 50.0 µM)
CCCCCNc1ccc2c(cc1=O)C(NC(C)=O)CCc1cc(OC)c(OC)c(OC)c1-2 (stereo not given)	16%	89% (active)	13.4%	10%	97% (active)	19.8%	11%	98% (active)	18.2%	16%	93% (active)	71.7% (active)	21%	97% (active)	45.2%	19%	95% (active)	24.9%
CCOc1ccc2c(ccc(/C=C\c3cc(C)c4cccnc4c3O)[n+]2C)c1	91% (active)	92% (active)	87.3% (active)	81% (active)	91% (active)	89.2% (active)	87% (active)	93% (active)	90% (active)	67%	87% (active)	86.8% (active)	59%	91% (active)	82.8% (active)	95% (active)	93% (active)	89% (active)
CCc1c(C)[nH]c2c([N+](=O)[O-])cccc12	5%	29%	95.2% (active)	8%	-14%	94.5% (active)	-3%	-1%	95.2% (active)	-6%	-2%	94.5% (active)	-13%	3%	96% (active)	1%	27%	94.8% (active)
O=C(SCCCc1ccccc1)c1cc([N+](=O)[O-])cc([N+](=O)[O-])c1	98% (active)	87% (active)	75.7% (active)	100% (active)	98% (active)	66.3%	99% (active)	94% (active)	85.8% (active)	94% (active)	89% (active)	78.6% (active)	98% (active)	98% (active)	66%	98% (active)	94% (active)	76.6% (active)
N#CC1=C(N)OC(/C=C/c2ccccc2)=C(C#N)C1c1ccccc1 (stereo not given)	33%	81% (active)	90.2% (active)	25%	81% (active)	76.3% (active)	30%	91% (active)	93.6% (active)	33%	86% (active)	101% (active)	23%	81% (active)	75% (active)	19%	86% (active)	88.3% (active)
c1cc[c]([Sn]([S]c2cccc3cccnc23)([c]2ccccc2)[c]2ccccc2)cc1	100% (active)	98% (active)	96.3% (active)	100% (active)	100% (active)	98.7% (active)	100% (active)	99% (active)	96.9% (active)	99% (active)	99% (active)	94.2% (active)	99% (active)	99% (active)	99% (active)	100% (active)	99% (active)	98.1% (active)
CC12OC1C(=O)c1ccccc1C2=O (stereo not given)	4%	85% (active)	88.5% (active)	15%	93% (active)	92.1% (active)	9%	87% (active)	89.9% (active)	19%	65%	57.6%	9%	96% (active)	90.9% (active)	-2%	95% (active)	81.6% (active)
ClC(Cl)(Cl)C1OCOC(C(Cl)(Cl)Cl)O1 (stereo not given)	20%	98% (active)	99.2% (active)	17%	99% (active)	99.2% (active)	11%	99% (active)	99.3% (active)	24%	99% (active)	99.3% (active)	3%	98% (active)	99.3% (active)	33%	99% (active)	99.3% (active)
O=C1c2ccccc2C(=O)C2OC12 (stereo not given)	48%	98% (active)	93.2% (active)	48%	98% (active)	95.1% (active)	50%	99% (active)	94.7% (active)	72% (active)	99% (active)	93.3% (active)	73% (active)	100% (active)	93.5% (active)	51%	99% (active)	89.9% (active)
CCCCC(CC)CCC(C)OC(=O)C(O)c1ccccc1 (stereo not given)	-1%	86% (active)	61.8%	-6%	87% (active)	86.7% (active)	-4%	85% (active)	83% (active)	1%	82% (active)	32.5%	1%	88% (active)	75.5% (active)	-4%	90% (active)	87.8% (active)
